According to PubChem BioAssay (NCI):
Several values for one entry are separate records, joined by “and”; a condition that tells them apart may be missing. Identical values can stand only once. This is part of a sample that, as a whole, favours compounds with a hit. Of some 83,000 tested, about 20% had one in any assay.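 Cell lines were cultured in 96-well plates, exposed to a single compound concentration, and assessed for percent growth 48 hours later.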 Activity calls are given as the source filed them. Rule for the calls: active = growth percent below 10; inactive = the rest.

What follows are compounds tested on MDA-MB-468 breast (assay: NCI-60 one-dose screen, 48 h (100 = growth as untreated, 0 = no growth, -100 = all killed)). Settings: 10 µM unless noted.
`OC(c1cc(-c2ccc(Cl)cc2)nc2c(Cl)cccc12)C1CCCCN1` (stereo not given) was tested, and the growth was -86.7% (active). For `O=C(c1ccccc1)C(CN1CCCCC1)c1ccccc1` (stereo not given), the growth was -29.1% (active). For `CS(=O)(=O)Nc1cccc(-c2cc(-c3ccccc3Cl)c(C#N)c(N)n2)c1`, the growth was -9.46% (active). For `NC(=O)CN1C(=O)c2ccccc2C1=O`, the growth was 107% (inactive). In the case of `COC(=O)[C@]12CC[C@@H](C)[C@H](C)[C@@H]1C1=CC[C@@H]3[C@@]4(C)C(C=O)=C[C@@](C)(COC(=O)c5ccco5)C4=CC[C@@]3(C)[C@]1(C)CC2`, the growth is reported as 5.01% (active). In the case of `COc1ncc(-c2ccc3ncnc(Nc4cccc(Cl)c4)c3c2)cc1N(S(C)(=O)=O)S(C)(=O)=O`, the growth is reported as -3.15% (active). `CCOC(=O)c1cc(C(=O)c2ccc(OC)cc2)n2ccc(/C=C/c3cc[n+](CC(=O)c4ccc(OC)cc4)cc3)cc12` was tested, and the growth was -38.2% (active). For `O=c1c2c([nH]c3ccccc13)CCCC2`, the growth was 88.2% (inactive) and 14.6% (inactive). With `CC12CCC3C(CCC4CC(=O)/C(=C\O)CC43C)C1CCC(=O)O2` (stereo not given) the growth was 108% (inactive). For `Clc1ccc(-c2nnc(-c3ccco3)o2)cc1`, the growth was 100% (inactive). With `CC(C)(C)CC(C)(C)NC(=O)Nc1ncccc1OCc1ccccc1` the growth was 96% (inactive). In the case of `C=C1C(=O)O[C@@H]2/C=C(/C)C3=CC(=O)[C@@](C)(C[C@H](OC(=O)/C(C)=C\C)[C@@H]12)O3`, the growth is reported as -43.6% (active). For `Fc1cccc(Cl)c1/C=N/Nc1nc(N/N=C/c2c(F)cccc2Cl)nc(N2CCCCC2)n1`, the growth was -14.2% (active). For `CCN1C(=S)N(CC)C2C1NC(=S)N2/N=C/C=C/c1ccccc1` (stereo not given), the growth was 2.3% (active). In the case of `c1ccc(CNc2ccc3nc(CCC4CCCCC4)[nH]c3c2)cc1`, the growth is reported as 43% (inactive). With `O=C(Nc1ccc(F)cc1F)c1cc(Cl)ccc1O` the growth was -4.07% (active). `O=C(CI)NC(=O)NC(=O)NCc1ccccc1` was tested, and the growth was 65.5% (inactive). For `O=[N+]([O-])c1ccc2ncccc2c1Cl`, the growth was -2.71% (active). For `Brc1ccc(Nc2nc3ccccc3nc2Nc2ccc(Br)cc2)cc1`, the growth was -48.6% (active). With `Nc1cccc(C(=O)Nc2ccc3c(O)c(N=Nc4ccc(N=Nc5ccc(S(=O)(=O)O)cc5)cc4)c(S(=O)(=O)O)cc3c2)c1` the growth was 113% (inactive). With `Cc1onc(-c2ccccc2Cl)c1C(=O)Cl` the growth was 104% (inactive). For `C[C@@H]1CC2C3CCC4=CC(=O)C=C[C@]4(C)[C@@]3(Cl)[C@@H](O)C[C@]2(C)[C@@]1(OC(=O)c1ccco1)C(=O)CCl` (stereo not given in full), the growth was 104% (inactive). `COc1cc(-c2nc(SCCC(C)C)nc(Nc3ccccc3)c2C#N)cc(OC)c1OC` was tested, and the growth was 112% (inactive). With `O=C(Nn1c2c(sc1=Nc1ccccc1)C(=O)c1ccccc1C2=O)c1cc2ccc1CCc1ccc(cc1)CC2` the growth was 105% (inactive). For `COc1cc(C(=O)NNC(=O)c2ccc(NC(=O)CCl)cc2)cc(OC)c1OC`, the growth was 70.3% (inactive). `CCN(CC)c1ccc(/C=C/c2cc(C)c3ccccc3n2)cc1` was tested, and the growth was 1.02% (active). For `C=C1C(=O)O[C@H]2[C@H]1CC/C(COC(=O)NCCCCNC(=O)OC/C1=C/CC[C@@]3(C)O[C@H]3[C@H]3OC(=O)C(=C)[C@@H]3CC1)=C\CC[C@@]1(C)O[C@@H]21`, the growth was -14.8% (active). With `CC1=C(N2CCOCC2)C(N2CCOCC2)=C(C)C(=O)C1=O` the growth was 97.1% (inactive). With `C=C(C)[C@@H]1CC[C@]2(C(=O)O)CC[C@]3(C)[C@H](CC[C@@H]4[C@@]5(C)C/C(=C/c6ccco6)C(=O)C(C)(C)[C@@H]5CC[C@]43C)[C@@H]12` the growth was -27.1% [100 µM] (active). For `COc1ccc(-c2[nH]nc(N)c2-c2cc(OC)c(OC)c(OC)c2)cc1`, the growth was 34% (inactive). In the case of `COc1cc(-c2nn(C(C)(C)C)cc2-c2ccnc(NCCCNS(=O)(=O)c3cccc(F)c3)n2)ccc1Cl`, the growth is reported as 77.8% (inactive). With `COC(=O)c1cnc2c(c1)Oc1ccc(Cl)cc1-c1cc(C)nn1-2` the growth was 92% (inactive). For `COc1ccc(C(=O)c2cc3c(N)c(C(=O)Nc4ccc(Cl)cc4)sc3nc2C)cc1`, the growth was 76.7% (inactive). With `CC(=O)c1ccc(NCC(=O)Nc2ccccn2)cc1` the growth was 106% (inactive). With `CC1=CC(=O)C=CC1=Nc1ccc(N(C)C)cc1` the growth was 48.8% (inactive) and -87.8% (active). In the case of `S=C(SSC(=S)N1CCOCC1)N1CCOCC1`, the growth is reported as 106% (inactive). `O=C(NNc1nc2cc(F)c(F)cc2n2cccc12)c1cnccn1` was tested, and the growth was 17.5% (inactive). With `CCOC(=O)C1=C(C)N2C(=NC3=C(CCC/C3=C\c3ccc(Cl)cc3)C2c2ccc(Cl)cc2)S1` (stereo not given) the growth was 4.45% (active). `O=C(/C=C\c1cc(Br)ccc1O)/C=C/c1cc(Br)ccc1O` was tested, and the growth was -65% (active). With `CC(C)(C)OC(=O)NCCc1ccc(N=C=S)cc1` the growth was 60.6% (inactive).
